From PubChem BioAssay AID1159580 (chemical genetic matrix, 2015)
Values joined by “and” are separate entries in the source; they are usually repeats but may differ in a detail not shown here. Identical values can stand only once. Out of some 5,500 compounds screened, about 2,000 (36%) were called active. Inconclusive results (about 18%) are left out. Rule as the data show it: active = normalized growth mostly below about 0.91 (no sharp cut-off); inconclusive = no clear call, values can overlap the other calls; inactive = mostly above about 0.92. The list shows a part of the results.

Experiment: chemical genetic growth profiling, strain panel (AID 1159580);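 also: tested at 20 µM; growth read once vehicle control cultures reached saturation at 30 °C; 1 = growth at the plate median or of vehicle wells; lower values mean less growth of the strain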
Settings: S. cerevisiae deletion strains, growth OD

Measured: normalized growth

COc1cc(/C=C/C(=O)O)cc(OC)c1OC
inactive: locus YAL021C, strain ccr4, stronger effect = lower value 0.979 | locus YAL026C, strain drs2, stronger effect = lower value 0.999 | locus YAL030W, strain snc1, stronger effect = lower value 0.988 | locus YBL061C, strain skt5, stronger effect = lower value 0.993 | locus YBR009C, strain hhf1, stronger effect = lower value 1.02 | locus YBR021W, strain FUR4, stronger effect = lower value 0.998 | locus YBR023C, strain chs3, stronger effect = lower value 0.993 | locus YBR171W, strain sec66, stronger effect = lower value 1 | locus YBR229C, strain ROT2, stronger effect = lower value 1.01 | locus YBR231C, strain swc5, stronger effect = lower value 0.941 | locus YBR279W, strain paf1, stronger effect = lower value 0.973 | locus YCL011C, strain gbp2, stronger effect = lower value 0.99 | locus YCL016C, strain dcc1, stronger effect = lower value 0.994 | locus YCL029C, strain bik1, stronger effect = lower value 1.01 | locus YCL061C, strain MRC1, stronger effect = lower value 1 | locus YCL069W, strain vba3, stronger effect = lower value 0.992 | locus YCR088W, strain abp1, stronger effect = lower value 0.989 | locus YDL005C, strain med2, stronger effect = lower value 0.979 | locus YDL035C, strain GPR1, stronger effect = lower value 1.01 | locus YDL040C, strain nat1, stronger effect = lower value 0.99 | locus YDL074C, strain BRE1, stronger effect = lower value 1.02 | locus YDL101C, strain DUN1, stronger effect = lower value 1.01 | locus YDL134C, strain PPH21, stronger effect = lower value 1.02 | locus YDL185W, strain tfp1, stronger effect = lower value 1.01 | locus YDL192W, strain arf1, stronger effect = lower value 1.01 | locus YDR001C, strain nth1, stronger effect = lower value 0.985 | locus YDR069C, strain doa4, stronger effect = lower value 0.991 | locus YDR101C, strain arx1, stronger effect = lower value 1.01 | locus YDR137W, strain rgp1, stronger effect = lower value 1 | locus YDR159W, strain sac3, stronger effect = lower value 0.986 | locus YDR162C, strain NBP2, stronger effect = lower value 1.03 | locus YDR195W, strain ref2 0.99 | locus YDR297W, strain sur2, stronger effect = lower value 1 | locus YDR318W, strain mcm21, stronger effect = lower value 1.01 | locus YDR334W, strain swr1, stronger effect = lower value 0.987 | locus YDR335W, strain msn5, stronger effect = lower value 0.987 | locus YDR388W, stronger effect = lower value 1.01 | locus YDR392W, strain spt3, stronger effect = lower value 0.946 | locus YDR502C, strain sam2, stronger effect = lower value 0.991 | locus YEL003W, strain gim4, stronger effect = lower value 0.994 | locus YEL037C, strain rad23, stronger effect = lower value 0.984 | locus YEL061C, strain CIN8 (second series), stronger effect = lower value 0.99 | locus YEL061C, strain CIN8, stronger effect = lower value 1.01 | locus YER015W, strain faa2, stronger effect = lower value 0.975 | locus YER016W, strain bim1, stronger effect = lower value 0.99 | locus YER110C, stronger effect = lower value 1.03 | locus YER111C, strain swi4, stronger effect = lower value 0.984 | locus YER155C, strain BEM2 (second series), stronger effect = lower value 1.01 | locus YER155C, strain BEM2, stronger effect = lower value 1.01 | locus YER167W, strain BCK2, stronger effect = lower value 1.01 | locus YFR010W, strain ubp6, stronger effect = lower value 0.988 | locus YGL078C, strain dbp3, stronger effect = lower value 1.02 | locus YGL086W, strain mad1, stronger effect = lower value 0.997 | locus YGL167C, strain pmr1, stronger effect = lower value 0.982 | locus YGL173C, strain kem1, stronger effect = lower value 0.985 | locus YGL227W, strain vid30, stronger effect = lower value 0.997 | locus YGL240W, strain doc1, stronger effect = lower value 1 | locus YGL248W, strain PDE1, stronger effect = lower value 1.02 | locus YGL253W, strain hxk2, stronger effect = lower value 0.993 | locus YGR078C, strain PAC10, stronger effect = lower value 1.01 | locus YGR135W, strain pre9, stronger effect = lower value 1.02 | locus YGR252W, strain gcn5, stronger effect = lower value 1.02 | locus YHR013C, strain ard1, stronger effect = lower value 0.967 | locus YHR027C, strain rpn1, stronger effect = lower value 1 | locus YHR030C, strain SLT2, stronger effect = lower value 1 and 1.01 | locus YHR079C, strain IRE1 (second series), stronger effect = lower value 1.03 | locus YHR079C, strain IRE1, stronger effect = lower value 1 | locus YHR094C, strain hxt1, stronger effect = lower value 1.02 | locus YHR129C, strain ARP1, stronger effect = lower value 1.01 | locus YHR142W, strain chs7, stronger effect = lower value 0.986 | locus YHR200W, strain rpn10, stronger effect = lower value 1.02 | locus YIL066C, strain RNR3, stronger effect = lower value 1.01 | locus YIL073C, strain SPO22, stronger effect = lower value 1.08 | locus YIL125W, strain kgd1, stronger effect = lower value 1.01 | locus YIR030C, strain dcg1, stronger effect = lower value 1.02 | locus YJL092W, strain hpr5, stronger effect = lower value 0.991 | locus YJL095W, strain BCK1 (second series), stronger effect = lower value 0.994 | locus YJL095W, strain BCK1, stronger effect = lower value 1.01 and 1.03 | locus YJL115W, strain asf1, stronger effect = lower value 0.976 | locus YJL129C, strain trk1, stronger effect = lower value 0.971 | locus YJL134W, strain LCB3, stronger effect = lower value 1 | locus YJL154C, strain vps35, stronger effect = lower value 0.992 | locus YJL164C, strain tpk1, stronger effect = lower value 0.987 | locus YJL166W, strain qcr8, stronger effect = lower value 0.994 | locus YJL168C, strain set2, stronger effect = lower value 1.01 | locus YJL187C, strain SWE1 (second series), stronger effect = lower value 1.01 | locus YJL187C, strain SWE1, stronger effect = lower value 0.991
